High-throughput results as filed in PubChem BioAssay.
Compounds with a hit are over-represented: about 12% of the library has one in this group of screens.
Sfp inh: Sfp phosphopantetheinyl transferase inhibition. Q9F4F7. Biochemical Sfp PPTase activity, qHTS. Potency, µM, for the others: largest response in the series, negative = inhibition, actives largely listed as inhibitors. 310,000 compounds, 3.5% hits. AID 1490;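 also: the enzyme is Sfp with the accession as filed and its product quenches rhodamine fluorescence; 0% = enzyme reaction without inhibitor and -100% = no enzyme wells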
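Reaction rates are the 30-min fluorescence difference (ex 525, em 598 nm) in wells containing 15 nM Sfp, 5 uM rhodamine-CoA and 12.5 uM BHQ-2-YbbR at pH 7.6 with 10 mM MgCl2.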
BAZ2B block: inhibitors of human BAZ2B bromodomain. 360,000 compounds, 4.4% hits. Potency, µM (titrated, usually from 114 µM), for the others: top-dose activity change, negative = inhibition, usual class: inhibitors. AID 504333. AlphaScreen BAZ2B-H3K14Ac peptide displacement. Q9UIF8; also: % is scaled to controls: 0 for no effect and ±100 for the full control effect; nearly all actives have a fitted effect of over 60% in size
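BAZ2B 50 nM plus b-H3(5-23)K14Ac 50 nM, PBS pH 7.4/0.01% Tween-20, 30 min RT; compound added (max 110 uM), 30 min RT; streptavidin donor/Ni-chelate acceptor beads 10 ug/mL final, 20 min dark; AlphaScreen read.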
HP1b binding inh: HP1-beta chromodomain-methylated histone interaction inhibition; P83916; AlphaScreen HP1-beta / biotin-H3K9me3 peptide binding; Potency, µM (top dose mostly 114 µM), for the others: at the highest dose activity change, negative = inhibition, hits mostly inhibitors; 390,000 compounds, 0.56% hits; AID 540317; also: nearly all actives have a fitted effect of over 70% in size
Target sequence (P83916 whole entry, looked up): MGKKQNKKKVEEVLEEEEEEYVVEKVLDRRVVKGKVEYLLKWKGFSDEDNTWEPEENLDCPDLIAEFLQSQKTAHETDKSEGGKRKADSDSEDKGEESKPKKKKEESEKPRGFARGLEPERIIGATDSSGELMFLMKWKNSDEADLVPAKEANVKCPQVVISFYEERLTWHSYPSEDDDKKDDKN
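Compound inhibition of the preformed complex between 50 nM HP1-beta and 50 nM biotinylated H3K9me3 peptide was read by AlphaScreen. Buffer was PBS pH 7.4 with 0.01% Tween-20. Incubations ran 30 min at room temperature, with 10 ug/mL donor/acceptor beads.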
JMJD2A Tudor inh: inhibitors of human JMJD2A Tudor domain; Potency, µM (highest dose often 114 µM), without a hit: top-dose activity change, negative = inhibition, most hits filed as inhibitors; 390,000 compounds, 4.4% hits; AID 504339; AlphaScreen JMJD2A-Tudor / H3K4me3 peptide binding; also: % is scaled to controls: 0 for no effect and ±100 for the full control effect; nearly all actives have a fitted effect of over 50% in size
G9a inh: blocks human histone lysine methyltransferase G9a; Q96KQ7; G9a H3K9 monomethylation, AlphaScreen, 2 h; Potency, µM (titrated, usually from 102 µM), for inactives: top-dose activity, negative = inhibition, actives largely listed as inhibitors; 350,000 compounds, 8.8% hits; AID 504332; also: % is scaled to controls: 0 for no effect and ±100 for the full control effect; nearly all actives have a fitted effect of over 75% in size
Target sequence (Q96KQ7 913-1193 limits assumed): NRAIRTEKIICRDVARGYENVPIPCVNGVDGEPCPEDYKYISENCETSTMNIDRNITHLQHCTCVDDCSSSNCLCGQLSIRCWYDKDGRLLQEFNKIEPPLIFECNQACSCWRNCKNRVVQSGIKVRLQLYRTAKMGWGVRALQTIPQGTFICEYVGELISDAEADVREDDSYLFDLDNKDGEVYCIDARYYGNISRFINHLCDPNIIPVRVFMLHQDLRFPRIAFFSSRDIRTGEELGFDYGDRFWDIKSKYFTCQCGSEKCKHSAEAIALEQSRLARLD
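G9a (20 nM) was preincubated 15 min with compound, then reacted 2 h at room temperature with 500 nM biotin-H3K9 peptide and 20 µM SAM. Monomethyl-H3K9 detected by AlphaScreen using anti-H3K9me1 antibody.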
Active calls of the source: *; ? = inconclusive; / = not tested or not shown; [ ] = remark or other dose. Calls follow the shape of the dose curve; as a rule, active = well fitted curve in the direction sought with a large enough effect; inconclusive = small, poorly fitted or top-dose-only effect, or another doubt; inactive = no such curve, though single readings can be large; an effect the other way counts as inactive or inconclusive. Potency is read from the fitted curve at half-maximal effect.

SMILES	Sfp inh	BAZ2B block	HP1b binding inh	JMJD2A Tudor inh	G9a inh
CCN(Cc1ccc2c(c1)OCCO2)C(=O)CN1C(=O)NC2(CCc3ccccc32)C1=O (centres undefined)	/	0.3%	34.0%	-9.1%	?
CCN(CC)C(=O)CSC1=C(C#N)C(c2cccs2)C=C(C)N1 (centres undefined)	50.1µM*	15.7%	17.4%	56.2µM*	10µM*
Cc1cc2c(s1)c1cnn(Cc3ccc(Cl)cc3)c(=O)c1n2C	/	/	/	44.7µM*	/
O=c1[nH]c(NC2CCCCC2)nnc1Cc1ccccc1	11.5%	-8.5%	24.2%	50.1µM*	?
O=C(NCCOc1ccccc1)c1ncn[nH]1	3.3%	50.1µM*	-9.1%	39.8µM*	?
COc1ccccc1OCC(=O)NNC(=O)CSC(=S)N1CCCC1	/	4.0%	28.8%	-16.8%	26.1%[12.7 µM]
O=C(c1ccccc1)c1nn(-c2ccccc2)c(=O)cc1C(F)(F)F	4.1%	89.1µM*	17.8%	-15.0%	-14.6%
O=S(=O)(NCc1ccncc1)c1ccc(Br)s1	4.3%	-4.2%	55.7%	-6.2%[11.4 µM]	3.5%[59 µM]
CC(C)CCN1CCN(CCCc2ccccc2)CC1CCO (centres undefined)	4.7%	1.4%	21.0%	-12.0%	/
O=C(NC(=S)Nc1nc(-c2ccccc2)cs1)c1ccco1	50.1µM*	-24.9%	9.7%	-8.4%	27.5%[59 µM]
Cc1[nH]c2c([N+](=O)[O-])cccc2c1C	4.6%	20.2%	-28.2%	?	/
COc1ccccc1CCn1c(=O)c(-c2ccc(Cl)cc2)nc2cncnc21	-0.6%	/	/	/	-0.8%[12.7 µM]
Cc1ccccc1C(=O)Nc1nnc(SCc2cc(=O)c3c(C)ccc(C)c3[nH]2)s1	/	56.2µM*	19.6%[57 µM]	-31.5%	7.7%[59 µM]
CC(C)OC(=O)C(C(=O)C(F)(F)F)c1cc(NS(=O)(=O)c2ccc3ccccc3c2)c2ccccc2c1O (centres undefined)	56.2µM*	-36.5%	?	35.5µM*	31.6µM*
Cc1no[n+]([O-])c1COc1ccc(/C=C2\NC(=S)NC2=O)cc1	-0.1%	-4.8%	12.4%	-10.4%	-13.9%
Cc1nnc(Nc2ccc(Cl)cc2)n(N)c1=O	4.4%	0.1%	39.7%	4.6%[57.1 µM]	-0.1%[12.7 µM]
CCCCn1c(=O)c(Cc2ccccc2)c(O)c2ccccc21	10.8%	-0.9%	14.5%	-13.5%	1.0%[59 µM]
CCc1ccc(-c2cn3c(n2)SCC3)cc1	9.0%	?	-1.1%	-23.9%	44.7µM*
Cc1ccc(C(=O)NC(=S)NNS(=O)(=O)c2ccc(C)cc2)cc1	-3.5%	-9.2%	4.0%	-33.1%	7.1%[59 µM]
CC(=O)c1ccc(N2CCN(S(=O)(=O)c3ccc4c(c3)CC(=O)N4)CC2)cc1	18.1%	1.3%	43.5%	-29.1%[229 µM]	/
CC(C)c1ccc(/C=N/NC(=O)c2cccc(S(=O)(=O)N3CCOCC3)c2)cc1	-4.2%	/	8.7%	-13.4%	10.7%
Cc1nc2nc(NC(=O)c3ccco3)[nH]n2c(=O)c1C	-15.6%	-24.1%	7.4%	-26.1%	?
COc1ccc(NC2CC(=O)N(c3cccc(C)c3)C2=O)cc1 (centres undefined)	6.8%	-27.6%	3.4%	-15.4%	2.5%[59 µM]
C/C(CC(=O)Nc1cccc2c1CCCC2)=N\NC(=O)c1ccccc1N	-1.7%	13.2%	6.2%	-20.9%	9.8%[2.33 µM]
C[n+]1cccc2c(Br)ccc([O-])c21	56.2µM*	22.3%	24.3%	-28.7%	/
Cc1ccc(C)c(NC(=O)c2ccc3c(c2)CCCN3S(C)(=O)=O)c1	/	0.9%	38.7%	-22.6%	10.7%[59 µM]
Cc1cc(C)cc(-n2cc(C(=O)O)c(=O)cc2C)c1	1.6%	79.4µM*	7.6%	-5.6%	28.2µM*
COc1ccc(CC(=O)Nc2ccc3nc(C)sc3c2)cc1OC	-8.2%	-3.8%	36.2%	-5.7%	20µM*
C/C=C/c1ccc(OCCCCN2CCN(CC)CC2)c(OC)c1	?	25.1µM*	?	20µM*	/
CN(C)CC(=O)Nc1cc(C(F)(F)F)ccc1Cl	-15.3%	48.2%	22.3%	2.2%	14.5%[59 µM]
